Records with an inconclusive call do not appear. Unmarked numbers belong to inactive results. Active and inactive are the calls of the source. Calls come from the whole dose curve; as a rule, active = well fitted inhibition curve with a large enough effect; inconclusive = small, poorly fitted or top-dose-only effect; inactive = flat fitted curve, though single readings scatter.
Key:
Test in all cases: Cytotoxic Profiling of Annotated Libraries Using Quantitative High-Throughput Screening (AID 1296008); note: nearly all actives have a fitted effect of over 60% in size
Conditions in all cases: Five cell lines viability, CellTiter-Glo ATP luminescence, 48-72 h; max response: active compounds read low
CRL-7250 = normal cell line; test system: CRL-7250
Procedure, shortened: (§1)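 Compounds were pin-transferred onto cells and incubated 48 or 72 hr at 37 degree Celsius, 95% humidity. CellTiter-Glo was added, plates sat 10 min at room temperature, then ATP-coupled luminescence was imaged as the viability read-out.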

HEK293 = test system: HEK293
Procedure, shortened: as §1

HaCat = test system: HaCat
Procedure, shortened: as §1

NIH3T3 = test system: NIH3T3
Procedure, shortened: as §1
% is set by controls: 0 for no effect and ±100 for the full control effect; potency is the fitted concentration of half-maximal effect.

With `CCCCNc1ncc(-c2ccc(CN3CCOCC3)cn2)c(NC2CCC(O)CC2)n1` (configuration not stated) the max response (CRL-7250) was -14.5% and the max response (HEK293) was -11.5%.

In the case of `C=C1C(=O)O[C@@H]2[C@H]3C(C)=CC(=O)C3=C(C)CC[C@@H]12`, the Potency (CRL-7250) is reported as 7.31 µM (active) and the Potency (HEK293) is reported as 2.06 µM (active).

`Nc1nc(NC2CC2)cc(-c2cccc(Cl)c2Cl)n1` was tested, and the max response (CRL-7250) was -27.4% and the Potency (HEK293) was 18.4 µM (active).

In the case of `COc1cc(CCC2=NN=C(NC(=O)c3ccc(N4C[C@@H](C)N[C@@H](C)C4)cc3)C2)cc(OC)c1`, the Potency (CRL-7250) is reported as 10.3 µM (active), the Potency (HEK293) is reported as 18.4 µM (active) and the max response (HaCat) is reported as -66.4%.

In the case of `Fc1ccc2[nH]ccc2c1-c1nc(N2CCOCC2)c2sc(CN3CCN(CC4CC4)CC3)cc2n1`, the max response (CRL-7250) is reported as -20.6% and the Potency (HEK293) is reported as 18.4 µM (active).

For `C=C1C(=O)OC2/C=C(\COC(C)=O)CC/C=C(\C=O)CC(OC(=O)CC(C)C)C12` (configuration not stated), the Potency (CRL-7250) was 7.96 µM (active) and the Potency (HEK293) was 2.82 µM (active).

`O=C1C(Cc2ccc(O)cc2)N2C(=O)CCN(C(=O)NCc3ccccc3)C2CN1Cc1cccc2ccccc12` (configuration not stated) was tested, and the Potency (CRL-7250) was 4.61 µM (active), the Potency (HEK293) was 4.11 µM (active) and the Potency (HaCat) was 5.8 µM (active).

In the case of `C=C1C(=O)O[C@H]2/C=C(/C)[C@@H](OC(C)=O)C/C=C(\C)C[C@@H](OC(=O)/C(=C/C)COC(=O)/C(=C/C)CO)[C@@H]12`, the Potency (CRL-7250) is reported as 8.93 µM (active) and the Potency (HEK293) is reported as 3.17 µM (active).

`C=CC(=O)Nc1ccc2ncnc(Nc3cccc(Br)c3)c2c1` was tested, and the Potency (CRL-7250) was 5.8 µM (active), the Potency (HEK293) was 20.6 µM (active) and the Potency (HaCat) was 0.0461 µM (active).

For `CCC(C)CC(=O)OC1C(=O)C(CO)=CC(O)C1C(C)C` (configuration not stated), the Potency (CRL-7250) was 18.4 µM (active) and the Potency (HEK293) was 8.2 µM (active).

`O=C1Nc2nc(-c3c(O)cccc3OCC3CC3)cc([C@@H]3CCCNC3)c2CO1` was tested, and the max response (CRL-7250) was -29.4% and the Potency (HEK293) was 20.6 µM (active).

`C[C@@H]1O[C@@H](O[C@H]2[C@H](OC(=O)[C@]34CCC(C)(C)C[C@H]3C3=CCC5[C@@]6(C)C[C@H](O)[C@H](O[C@@H]7O[C@H](CO)[C@@H](O)[C@H](O)[C@H]7O)[C@](CO)(C(=O)O)C6CC[C@@]5(C)[C@]3(C)C[C@H]4O)OC[C@H](O)[C@@H]2O)[C@H](O)[C@H](O)[C@H]1O[C@@H]1OC[C@@H](O)[C@H](O[C@@H]2OC[C@](O)(CO)[C@H]2O)[C@H]1O` (some centres not stated) was tested, and the Potency (CRL-7250) was 1.38 µM (active) and the Potency (HEK293) was 0.692 µM (active).

`CN1CCN(c2ccc(Nc3cc(-c4cccc(-n5ccc6cc(C7CC7)cc(F)c6c5=O)c4CO)cn(C)c3=O)nc2)CC1` was tested, and the Potency (CRL-7250) was 23.1 µM (active), the Potency (HEK293) was 11.6 µM (active) and the Potency (HaCat) was 18.4 µM (active).

For `COc1cc2c(cc1OC(C)C)[C@H](c1ccc(Cl)cc1)N(c1ccc(N(C)CC3CCC(N4CCN(C)C(=O)C4)CC3)cc1)C(=O)C2` (some centres not stated), the Potency (CRL-7250) was 18.4 µM (active) and the max response (HEK293) was -97.2%.

`C[C@@H](N[C@H]1CCCC[C@@H]1NC(=O)c1ccc(Cl)cc1)c1cccc2ccccc12` was tested, and the max response (CRL-7250) was 0.829%, the Potency (HEK293) was 20.6 µM (active) and the max response (HaCat) was -13%.

For `Cc1nnc(C[C@@H]2C=C(c3ccc(Cl)cc3)c3ccccc3-n3c(C)nnc32)o1`, the Potency (CRL-7250) was 0.651 µM (active), the Potency (HEK293) was 1.16 µM (active) and the max response (HaCat) was -1.46%.

`Cn1c(=O)c2c(ncn2Cc2ccc(C(C)(C)C)cc2)n(C)c1=O` was tested, and the Potency (CRL-7250) was 1.3 µM (active), the Potency (HEK293) was 1.64 µM (active) and the max response (HaCat) was -22.1%.

`COc1cc(NC(=O)c2cccc(-n3cc(NC(=O)Nc4cccc(C)c4)cn3)c2)cc(OC)c1OC` was tested, and the outcome (CRL-7250) was “inactive”, the Potency (HEK293) was 9.2 µM (active) and the max response (HaCat) was 3.54%.

With `CC(C)C[C@@H]1NC(=O)[C@@H](Cc2ccccc2)NC(=O)C(CCCCCC(=O)C2CO2)NC(=O)[C@@H]2CCCCN2C1=O` (some centres not stated) the Potency (CRL-7250) was 3.55 µM (active), the Potency (HEK293) was 2.82 µM (active) and the Potency (HaCat) was 3.17 µM (active).

With `CC(C)S(=O)(=O)Nc1ccc(F)c(C(=O)c2c[nH]c3ncc(-c4cccnc4)cc23)c1F` the Potency (CRL-7250) was 18.4 µM (active) and the Potency (HEK293) was 14.6 µM (active).

`CCn1c2ccccc2c2cc(Nc3ccnc(NCCCN4CCOCC4)n3)ccc21` was tested, and the Potency (CRL-7250) was 18.4 µM (active) and the Potency (HEK293) was 9.2 µM (active).

With `C=C1C(=O)O[C@@H]2C[C@H](C)[C@@H]3CC(=O)C(C)=C3C[C@H]12` the Potency (CRL-7250) was 10.3 µM (active), the Potency (HEK293) was 8.2 µM (active) and the Potency (HaCat) was 14.6 µM (active).

In the case of `OC1C=C2C3CN(Cc4cc5c(cc43)OCO5)C2CC1O` (configuration not stated), the Potency (CRL-7250) is reported as 8.2 µM (active) and the Potency (HEK293) is reported as 6.51 µM (active).

In the case of `COc1ccc(-c2cc3onc(-c4ccncc4)c3c(=O)n2C)cc1`, the Potency (CRL-7250) is reported as 0.651 µM (active), the Potency (HEK293) is reported as 1.3 µM (active) and the max response (HaCat) is reported as -2.33%.

With `Cn1ncc(Cl)c1-c1cc(C(=O)N[C@H](CN)Cc2ccc(F)c(F)c2)sc1Cl` the max response (CRL-7250) was -4.08% and the Potency (HEK293) was 1.3 µM (active).

In the case of `COc1cc(S(C)(=O)=O)ccc1Nc1nc2ccc(-c3ccc(NC(=O)[C@H](C)c4ccc(F)cc4)cc3)cn2n1`, the outcome (CRL-7250) is reported as “inactive” and the Potency (HEK293) is reported as 0.331 µM (active).

For `COCC(=O)NC/C=C/c1ccc2ncnc(Nc3ccc(Oc4ccc(C)nc4)c(C)c3)c2c1`, the Potency (CRL-7250) was 9.2 µM (active) and the Potency (HEK293) was 14.6 µM (active).

In the case of `COC1CC(=O)C23C(=O)NC(Cc4c[nH]c5ccccc45)C2C(C)C2(C)OC2C3/C=C/CC(C)CC1O` (configuration not stated), the Potency (CRL-7250) is reported as 5.02 µM (active) and the Potency (HEK293) is reported as 7.09 µM (active).

In the case of `C=C1CC[C@@H]2[C@](C)(CO)[C@H](O)CC[C@@]2(C)[C@@H]1C/C=C1/C(=O)OCC1O` (some centres not stated), the Potency (CRL-7250) is reported as 18.4 µM (active), the Potency (HEK293) is reported as 7.31 µM (active) and the max response (HaCat) is reported as -10.5%.

In the case of `COc1cc(N2CCC(N)CC2)ccc1Nc1ncc(Cl)c(-c2c[nH]c3ccccc23)n1`, the Potency (CRL-7250) is reported as 6.51 µM (active), the Potency (HEK293) is reported as 4.61 µM (active) and the Potency (HaCat) is reported as 5.17 µM (active). The Potency (NIH3T3) was 2.31 µM (active).

With `N#Cc1ccc(Nc2nc(-c3ccc(O)cc3O)cs2)cc1C(F)(F)F` the Potency (CRL-7250) was 5.8 µM (active), the Potency (HEK293) was 3.26 µM (active) and the Potency (HaCat) was 7.31 µM (active).
